Assay outcomes deposited in PubChem BioAssay by Broad Institute.
aSyn UTR act: Activators working through SNCA 5'UTR binding (MLPCN); alpha-synuclein 5'UTR reporter, activators screen; activity score, % (tested at 7.5 µM), hits read low; 300,000 tested, 7.1% active; AID 1814; in the data active = activity score below about -60%
Starred values were filed as active, the others as inactive. The list is a sample of the results.

SMILES | aSyn UTR act
C#CCSc1nnc(-c2sc(-c3ccccc3)nc2C)n1C | -67*
CCCCOc1ccc(-c2nnc(-c3ccncc3)o2)cc1 | -124*
Cc1ccc(C)c(C2NC(=O)c3ccccc3N2)c1 (stereo unspecified) | -70*
O=C1CCCC1C(=O)Nc1ccc2ccccc2c1 (stereo unspecified) | -121*
Cc1ccc(/C=N/Nc2ccc(F)cc2F)s1 | -180*
CCOC(=O)CSc1nc2cc(C)cc(C)c2cc1C#N | -195*
O=C1c2cc(F)ccc2-n2c1nc1ccccc1c2=O | 66
Cc1occc1C(=O)N/N=C/c1ccccn1 | -84*
N#Cc1ccccc1NC(=O)c1ccccc1OCC(=O)NCc1ccco1 | -68*
CCC(C)[C@H](NC(=O)[C@@H]1Cc2ccccc2CN1)C(=O)Nc1ccc2c(c1)OCO2 (stereo partly specified) | -101*
O=C(CSc1nc2ccccc2[nH]1)c1ccccc1F | -162*
Cc1cc(NC(=O)C2CCCCC2)ncc1NC(=O)c1ccccn1 | -73*
CC(=O)N(C)c1ccc(NC(=S)Nc2cccc3ccccc23)cc1 | -168*
O=C(CSc1nc2ccc(Cl)cc2[nH]1)c1cccs1 | -113*
COc1ccc(C(=O)C[n+]2ccccc2/C=N/O)cc1 | -82*
COCc1cc(=O)n2[nH]c(-c3cccc(Br)c3)cc2n1 | -75*
O=C(N/N=C/C=C/c1ccccc1)c1cccs1 | -156*
c1ccc(-c2cc3n(c2)CCc2ccccc2-3)cc1 | -135*
O=C(N/N=C/c1cccs1)c1ccc2c(c1)OCO2 | -65*
O=C(Nc1ccc2nc(-c3ccccc3)[nH]c2c1)c1ccco1 | -205*
O=C(N/N=C/c1cccc(F)c1)c1ccc(Cl)cc1 | -150*
COc1ccc(NC(=O)Nc2ccc(C(C)C)cc2)cc1 | -75*
Clc1ccc(-c2nnc(-c3ccccc3)o2)cn1 | -153*
CC(=O)c1cccc(NC(=S)NC(=O)CC(C)(C)C)c1 | -134*
Clc1ccc(/C=C/c2nc3ccccc3[nH]2)c(Cl)c1 | 68
SMILES | aSyn UTR act
Cc1ccc(O)c(NC(=O)CSc2ccc(Cl)cc2)c1 | -177*
Cc1ccc(NC(=O)c2ccc(CN3CCc4ccccc4C3)cc2)cc1 | -101*
COc1ccccc1NS(=O)(=O)c1ccc(-c2cc(C)no2)s1 | -102*
CC(C)[C@@H](CO)NC(=O)c1ccc2c3n(nc2c1)-c1ccc(Cl)cc1CO3 | -180*
Cc1cccc(Nc2nc(-c3ccc(F)cc3)cs2)n1 | -137*
Cc1ccc(C(=O)NC2CCCCCC2)cc1S(=O)(=O)N1CCOCC1 | -70*
O=C(Nc1ccon1)c1ccc(N2CCCCC2)c([N+](=O)[O-])c1 | -143*
CC(=O)Nc1nc(CCC(C)C)cc2c1c(=O)oc1ccccc12 | 61
O=C(Nc1cccnc1)c1ccc(CN2CCc3ccccc3C2)cc1 | -68*
O=C(NC1CCCCC1)N1CCc2ccccc2C1 | -85*
COc1cccc(NC(=O)C(=O)NCC2CCCN2S(=O)(=O)c2ccccc2)c1 (stereo unspecified) | -216*
CS(=O)(=O)Nc1ccc(C(=O)Nc2ccc3ccccc3c2)cc1 | -214*
C=CCn1c(C)cc(C(=O)COC(=O)c2ccc(N)c([N+](=O)[O-])c2)c1C | -142*
Cc1ccc(Nc2nc(N)nc(CSC(=S)N3CCOCC3)n2)cc1 | -127*
CCN=C1S/C(=C\c2ccc(Sc3ccc(Cl)cc3)o2)C(=O)N1CC | 57
CCC(=O)NCCc1nc2cc(NC(=O)c3ccc(F)cc3)ccc2n1C | -122*
COc1ccc(/C=N/NC(=O)c2cc3c(OC)ccc(OC)c3[nH]2)cc1O | 68
Oc1ccc(/C=N/Nc2ncc(Cl)cc2Cl)cc1 | -73*
O=C(N/N=C/c1ccc(Cl)c([N+](=O)[O-])c1)c1cnccn1 | -72*
CN1CCc2c(sc3nc(SCC(=O)NCc4ccco4)n(-c4ccccc4)c(=O)c23)C1 | -84*
Clc1ccc2[nH]c3c(NCCCN4CCOCC4)ncnc3c2c1 | -62*
CSc1nsc(SCC(=O)Nc2nc3ccccc3s2)n1 | -71*
CCC(C)c1ccc(NC(=O)c2cccs2)cc1 (stereo unspecified) | -71*
CCc1ccc(S(=O)(=O)Nc2cc3c(cc2C)n(C)c(=O)n3C)cc1 | -92*
Cc1cccc(-c2cnn(-c3cccc([N+](=O)[O-])c3)c2N)c1 | -75*
SMILES | aSyn UTR act
Cc1ccccc1/C=N/Nc1ncnc2nc[nH]c12 | -71*
COc1ccc(CCn2c(=N)c(C(=O)NCc3ccco3)cc3c(=O)n4ccccc4nc32)cc1 | -73*
O=C(Nc1ccc(N2CCCCC2)cc1)c1cccnc1 | -149*
CC(C)c1ccc(C(=O)N/N=C/c2cccc(Cl)c2Cl)cc1 | -66*
O=C(Oc1c(CN2CCOCC2)cc(Cl)c2cccnc12)c1cccs1 | 108
O=[N+]([O-])c1ccc(N/N=C\c2cccnc2)nc1 | -84*
COc1cccc2cc(-c3nc4ccccc4[nH]3)c(=O)oc12 | -157*
O=C(/C=C/c1ccco1)Nc1ccc2nc3n(c(=O)c2c1)CCCC3 | -176*
Cc1cccc(OCC(=O)Nc2ccc(NC(=O)c3ccco3)cc2)c1 | -67*
Fc1ccc(/C=C/c2nnc(-c3cccs3)o2)cc1 | -129*
COc1ccc(NC(=O)Nc2ccc3c(c2)OCO3)c(C)c1 | -81*
Nc1ccc(CCc2nc3ccccc3o2)cc1 | -126*
CC1(C(=O)OCc2cc(=O)n3cc(Br)ccc3n2)CC1(Cl)Cl (stereo unspecified) | -140*
CCCNc1nc(-c2ccccc2)c(C(=O)OCC)cc1C#N | 94
CCOC(=O)C1(CCOc2ccccc2)CCN(Cc2ccc(O)c(Cl)c2)CC1 | 108
Cc1nc2ccccc2cc1OCc1ccc(Cl)cc1 | -72*
O=c1oc2ccccc2nc1/C=C(O)/C=C/c1ccc(F)cc1 | -88*
CC1CN(S(=O)(=O)c2ccc(C(=O)Nc3nnc(-c4ccc5c(c4)CCCC5)o3)cc2)CC(C)O1 (stereo unspecified) | 76
O=C(CCCc1cccs1)Nc1ccc2c(c1)OCO2 | -182*
Cc1nc(NCc2ccco2)c2c(C)c(C)sc2n1 | -177*
O=[N+]([O-])c1cccc(C2Nc3cccc4cccc(c34)N2)c1 | -72*
CCCC(=O)N1CCCC(c2nc(-c3cccc(OC)c3)no2)C1 (stereo unspecified) | -84*
Cc1ccc(NCC(=O)Nc2ccc(Br)cc2)cc1F | -77*
CCCNC(=O)c1ccc2c(=O)c(O)c(-c3ccc(F)cc3)[nH]c2c1 | 81
O=C(Nc1cccnc1)c1cn(-c2ccccc2)nc1-c1cccs1 | -84*
SMILES | aSyn UTR act
O=C(/C=C/c1ccccc1)/C=C/c1ccccc1 | -112*
CCOC(=O)/C(C#N)=C/Nc1ccccc1OC | -122*
COc1ccc(NCc2nc3ccccc3n2CCOc2ccccc2)cc1 | -207*
CC1CCCCN1C(=O)C1CC(c2ccc(F)cc2)=NO1 (stereo unspecified) | -89*
COc1cccc(C(=O)NCCn2ccc3ccccc32)c1 | -119*
O=[N+]([O-])c1cccc2ccc(/C=C/c3cccc(Br)c3)nc12 | -107*
